From PubChem
In the library only some 8.5% were active in any assay of this set; here they are far more common.
RGS12 GoLoco inh: blocks human Gai1 binding to RGS12 GoLoco peptide, red readout. Gai1:RGS12 GoLoco peptide FP, rhodamine, 10 min. P63096. 0.44% of 230,000 active. Potency, µM (titrated, usually from 61.6 µM), without a hit: top-dose activity, negative = inhibition, usual class: inhibitors; active = well fitted inhibition curve with a large enough effect, not every such curve was filed as active; inactive = no such curve, though single readings can be large or run the other way; note: potency is the fitted concentration of half-maximal effect; nearly all actives have a fitted effect of over 30% in size
FBPA coupling cs: counter-screen for Giardia aldolase inhibitors: coupling enzyme system. activity change, negative = inhibition, % at 58.2 µM, hits read low. coupling enzyme system counterscreen, AmpLite Red fluorescence. 0.67% of 290,000 active; in the data active = activity change below about -30%
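Counterscreen of the coupled detection system alone, without aldolase: glyceraldehyde-3-phosphate coupling enzymes plus AmpLite Red readout. Compounds at 57.5 uM final, 10 min RT preincubation, 20 min RT reaction, fluorescence 525/598 nm.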
Sfp PPTase inh: Sfp phosphopantetheinyl transferase inhibition; Q9F4F7; Biochemical Sfp PPTase activity, qHTS; Potency, µM, for inactives: largest response in the series, negative = inhibition, most hits filed as inhibitors; 3.5% of 310,000 active; active = well fitted curve in the direction sought with a large enough effect; inconclusive = small, poorly fitted or top-dose-only effect, or another doubt; inactive = no such curve, though single readings can be large; an effect the other way counts as inactive or inconclusive;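 note: the enzyme is Sfp with the accession as filed and its product quenches rhodamine fluorescence; potency is the fitted concentration of half-maximal effect; 0% = enzyme reaction without inhibitor and -100% = no enzyme wells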
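Fluorescence-quenching assay: 15 nM Sfp-PPTase preincubated 15 min at room temperature with compound, then 5 uM rhodamine-CoA and 12.5 uM BHQ-2-labelled YbbR peptide added. Fluorescence (ex 525/em 598 nm) read at start and after 30 min; difference gives rate.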
NPSR antag: neuropeptide S receptor (human) antagonism, cAMP; CHO-NPSR cells, cAMP TR-FRET, antagonist mode; Potency, µM (titrated, usually from 38.3 µM), inactives show at the highest dose activity change, negative = inhibition, hits mostly inhibitors; 1% of 220,000 active; AID 1461; active = well fitted curve in the direction sought with a large enough effect; inconclusive = small, poorly fitted or top-dose-only effect, or another doubt; inactive = no such curve, though single readings can be large; an effect the other way counts as inactive or inconclusive; note: potency is the fitted concentration of half-maximal effect; nearly all actives have a fitted effect of over 50% in size
ALDH1A1 block: blocks purified human ALDH1A1 activity. P00352. Purified ALDH1A1, NADH fluorescence, propionaldehyde substrate. Potency, µM (series often up to 75.3 µM), inactives show top-dose activity, negative = inhibition, actives largely listed as inhibitors. 7.3% of 220,000 active;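 note: potency is the fitted concentration of half-maximal effect; plate controls were no enzyme wells and a reference inhibitor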
Target sequence (P00352 whole entry, looked up): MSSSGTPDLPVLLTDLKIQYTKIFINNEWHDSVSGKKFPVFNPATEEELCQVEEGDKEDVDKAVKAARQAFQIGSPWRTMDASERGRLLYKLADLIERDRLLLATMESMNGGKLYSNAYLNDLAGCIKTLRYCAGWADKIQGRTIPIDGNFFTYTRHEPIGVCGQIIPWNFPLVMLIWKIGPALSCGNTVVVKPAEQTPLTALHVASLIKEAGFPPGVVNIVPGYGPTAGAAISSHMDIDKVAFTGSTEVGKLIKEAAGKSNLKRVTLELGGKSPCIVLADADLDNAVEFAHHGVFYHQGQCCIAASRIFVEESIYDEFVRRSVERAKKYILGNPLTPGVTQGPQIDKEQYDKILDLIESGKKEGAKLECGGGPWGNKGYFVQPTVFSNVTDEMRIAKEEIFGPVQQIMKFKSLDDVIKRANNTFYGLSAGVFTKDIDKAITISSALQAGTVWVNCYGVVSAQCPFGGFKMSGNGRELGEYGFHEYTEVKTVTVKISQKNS
KDM4E inh: JMJD2E (human) inhibition; B2RXH2; JMJD2E catalytic domain, FDH-coupled NADH fluorescence (FDH is formaldehyde dehydrogenase); Potency, µM (doses to about 57.1 µM), for the others: at the top dose activity change, negative = inhibition, most hits filed as inhibitors; 1.6% of 230,000 active;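 note: potency is the fitted concentration of half-maximal effect; 0% = wells with enzyme and -100% = buffer wells without enzyme; nearly all actives have a fitted effect of over 50% in size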
The depositor's hits bear a star; ! = a repeat was not active; [ ] = remark or other dose. Unless noted, calls come from the whole dose curve; as a rule, active = well fitted inhibition curve with a large enough effect (not every such curve was filed as active); inconclusive = small, poorly fitted or top-dose-only effect, or another doubt; inactive = no such curve, though single readings can be large or run the other way. Unless noted, % is set by controls: 0 for no effect and ±100 for the full control effect.

What do the screens show for `CC1CCCN(C(=O)CNS(=O)(=O)c2cccs2)C1` (stereo unspecified)?
FBPA coupling cs: -3; Sfp PPTase inh: 2%

Results for COc1ccc(/C=N/NC(=O)C(=O)/C=C2\NC3(CCCC3)Cc3ccccc32)cc1 ?
RGS12 GoLoco inh: 3%; FBPA coupling cs: 0; Sfp PPTase inh: 9%; NPSR antag: -39%; ALDH1A1 block: -7%; KDM4E inh: -9%

How did Cc1nc2ccccn2c(=O)c1CCN1CCC(C(=O)c2ccc(F)cc2)CC1 do in these assays?
RGS12 GoLoco inh: 4%; FBPA coupling cs: -1; Sfp PPTase inh: 8%; NPSR antag: -4%; ALDH1A1 block: -12%; KDM4E inh: inconclusive

Results for COc1ccc(CCN2C(=O)/C(=C\c3ccco3)SC2=S)cc1OC ?
RGS12 GoLoco inh: 58%; FBPA coupling cs: -8; Sfp PPTase inh: 18µM*; NPSR antag: -14%; ALDH1A1 block: inconclusive; KDM4E inh: -13%

How did CSc1nc(N)c2ncn([C@@H]3O[C@H](COP(=O)(O)OP(=O)(O)OP(=O)(O)O)[C@H](O)[C@H]3O)c2n1 do in these assays?
RGS12 GoLoco inh: 8%; NPSR antag: 4%[46.1 µM]; ALDH1A1 block: 8%; KDM4E inh: -11%

What do the screens show for `c1ccc(CN=C2NN=C(c3ccccc3)CS2)cc1`?
RGS12 GoLoco inh: 7%; FBPA coupling cs: 1; Sfp PPTase inh: -2%; NPSR antag: -49%; ALDH1A1 block: 22µM*; KDM4E inh: -10%

How did Fc1ccc(/C=N/n2c(-c3cccs3)n[nH]c2=S)cc1 do in these assays?
RGS12 GoLoco inh: -22%; FBPA coupling cs: 5; Sfp PPTase inh: 50µM*; NPSR antag: -17%[46.1 µM]; ALDH1A1 block: 14µM*; KDM4E inh: 2%

Results for COC(=O)c1[nH]c(=O)c2ccccc2c1O ?
RGS12 GoLoco inh: 9%; FBPA coupling cs: -23; Sfp PPTase inh: 16%; NPSR antag: inconclusive; ALDH1A1 block: inconclusive; KDM4E inh: inconclusive

Results for O=C(NC(=S)Nc1nc2c(s1)CCCC2)c1ccc(C(=O)c2ccccc2)cc1 ?
RGS12 GoLoco inh: 12%; FBPA coupling cs: -5; Sfp PPTase inh: -11%; NPSR antag: -24%; ALDH1A1 block: 3.5µM*; KDM4E inh: 8%

Results for N[C@@H](Cc1ccccc1)c1nnc(SC/C=C/c2ccccc2)o1 ?
RGS12 GoLoco inh: 2%; FBPA coupling cs: -6; Sfp PPTase inh: -13%; NPSR antag: 8%; KDM4E inh: 0%

What do the screens show for `OC(CNCCC1C=Nc2ccccc21)Cn1c2ccc(Cl)cc2c2cc(Cl)ccc21` (stereo unspecified)?
RGS12 GoLoco inh: 9%; FBPA coupling cs: -4; Sfp PPTase inh: 11µM*; NPSR antag: 10µM*; ALDH1A1 block: inconclusive; KDM4E inh: -9%

Results for C=C1SC(=Nc2ccccc2Cl)N(C(=O)c2sc3ccccc3c2Cl)C1(C)C ?
RGS12 GoLoco inh: -1%; FBPA coupling cs: 7; Sfp PPTase inh: -19%; NPSR antag: inconclusive; ALDH1A1 block: 24µM*; KDM4E inh: 22%

How did CN(C)CCNc1ncnc2c1sc1nc(-c3ccccc3)c3c(c12)CCCC3 do in these assays?
RGS12 GoLoco inh: 40%; FBPA coupling cs: -6; Sfp PPTase inh: 35µM*; NPSR antag: -58%; KDM4E inh: inconclusive

What do the screens show for `O=C(Cc1ccc(Cl)cc1)N1CCN(C(=O)c2ccco2)CC1`?
RGS12 GoLoco inh: 7%; FBPA coupling cs: 2; Sfp PPTase inh: 23%; NPSR antag: -11%[46.1 µM]; ALDH1A1 block: -6%; KDM4E inh: 2%

Results for COC(=O)c1ccc(Cl)c(NC(=O)CSc2nnc(-c3ccncc3)o2)c1 ?
FBPA coupling cs: 2; Sfp PPTase inh: 9%

How did COc1ccccc1N1CCN(C(c2ccccn2)c2nnnn2C2CCCCC2)CC1 (stereo unspecified) do in these assays?
RGS12 GoLoco inh: -3%; FBPA coupling cs: 1; Sfp PPTase inh: 7%; NPSR antag: -12%[46.1 µM]; ALDH1A1 block: -3%; KDM4E inh: -1%

How did Cc1nnc(SCc2nc3sc4c(c3c(=O)[nH]2)CCCC4)n(N)c1=O do in these assays?
RGS12 GoLoco inh: 13%; FBPA coupling cs: 0; Sfp PPTase inh: -2%; NPSR antag: -15%; ALDH1A1 block: 22µM*; KDM4E inh: -9%

What do the screens show for `O=C(O/N=C\c1ccc(N2CCOCC2)c([N+](=O)[O-])c1)c1ccccc1Cl`?
RGS12 GoLoco inh: -4%; FBPA coupling cs: -3; Sfp PPTase inh: 12%; NPSR antag: -17%[46.1 µM]; ALDH1A1 block: 1.6µM*; KDM4E inh: -9%

Results for COc1ccccc1-c1cn[nH]c(=S)n1 ?
RGS12 GoLoco inh: -5%; FBPA coupling cs: 0; Sfp PPTase inh: 45µM*; NPSR antag: -9%[46.1 µM]; ALDH1A1 block: 7.1µM*; KDM4E inh: -26%

What do the screens show for `Cc1csc(NC(=O)C2CCCCC2C(=O)O)n1` (stereo unspecified)?
RGS12 GoLoco inh: 1%; FBPA coupling cs: 4; Sfp PPTase inh: 13%; NPSR antag: -5%[46.1 µM]; ALDH1A1 block: inconclusive; KDM4E inh: 4%

What do the screens show for `Fc1ccc(C[n+]2csc3ccccc32)cc1`?
RGS12 GoLoco inh: -7%; FBPA coupling cs: -2; Sfp PPTase inh: 45µM*; NPSR antag: -18%[46.1 µM]; ALDH1A1 block: 4µM*; KDM4E inh: inconclusive

What do the screens show for `Cc1c2oc3c(C)ccc(C(=O)N[C@@H]4C(=O)N[C@@H](C(C)C)C(=O)N5CCC[C@@H]5C(=O)N(C)CC(=O)N(C)[C@@H](C(C)C)C(=O)O[C@H]4C)c3nc-2c(C(=O)N[C@@H]2C(=O)N[C@@H](C(C)C)C(=O)N3CCC[C@@H]3C(=O)N(C)CC(=O)N(C)[C@@H](C(C)C)C(=O)O[C@H]2C)c(N)c1=O`?
RGS12 GoLoco inh: 7%; FBPA coupling cs: -27; Sfp PPTase inh: -9%; ALDH1A1 block: inconclusive; KDM4E inh: inconclusive

Results for CCc1ccc2c(c1)c1nnc(NN)nc1n2C ?
RGS12 GoLoco inh: -48%; FBPA coupling cs: -4; Sfp PPTase inh: -16%; NPSR antag: -3%[7.67 µM]; KDM4E inh: -26%

What do the screens show for `O=C(Cc1ccccc1)NNC(=O)c1cnccn1`?
RGS12 GoLoco inh: -6%; FBPA coupling cs: 3; Sfp PPTase inh: 35µM*; NPSR antag: 33%; ALDH1A1 block: 4%; KDM4E inh: -12%

What do the screens show for `COc1ccc(/C=N/N2C(C)CCCC2C)cc1O` (stereo unspecified)?
FBPA coupling cs: 2; Sfp PPTase inh: 8%

What do the screens show for `O=C1CCCC(O)=C1N=Nc1ccc(C(=O)O)cc1`?
RGS12 GoLoco inh: -15%; FBPA coupling cs: 0; Sfp PPTase inh: -4%; NPSR antag: 6%; ALDH1A1 block: inconclusive; KDM4E inh: inconclusive

What do the screens show for `O=C(/C=C/c1ccco1)NC(=S)Nc1cccc(C(=O)O)c1`?
FBPA coupling cs: -2; Sfp PPTase inh: 79µM*

What do the screens show for `CC(=O)N[C@@H](CC(=O)O)C(=O)N[C@@H](CCC(=O)O)C(=O)O`?
RGS12 GoLoco inh: 78%; FBPA coupling cs: 1; Sfp PPTase inh: inconclusive; ALDH1A1 block: 7%; KDM4E inh: -8%
